Reference: PubChem BioAssay (NCATS)
Results filed as inconclusive are left out. A call without a number means that no potency is given here. The source made the active and inactive calls. Unless noted, the call rests on the fitted dose curve; in most records, active means well fitted curve in the direction sought with a large enough effect; inconclusive means small, poorly fitted or top-dose-only effect, or another doubt; inactive means no such curve, though single readings can be large; an effect the other way counts as inactive or inconclusive.

Experiments:
[1] = HepG2 viability counterscreen (readout 2: ATP content) against the NCATS DSHEA and TCM libraries (AID 1794840)
In short: (§1)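 HepG2 cells, 1,000/well, attached ~4 h, then exposed ~24 h at 37C to substances. Protease activity read by fluorescence of 25 uM GF-AFC (Ex/Em 380/510 nm) after 30 min; ATP then by CellTiter-Glo luminescence.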

[2] = target: Glutathione peroxidase 1 (Homo sapiens) (UniProt P07203); test: Primary qHTS Assay for Inhibitors of Recombinant Selenoprotein Glutathione Peroxidase 1 (GPX1) (AID 1845191); further: nearly all actives have a fitted effect of over 65% in size
Chain of Glutathione peroxidase 1 (Homo sapiens) (P07203 whole entry, looked up): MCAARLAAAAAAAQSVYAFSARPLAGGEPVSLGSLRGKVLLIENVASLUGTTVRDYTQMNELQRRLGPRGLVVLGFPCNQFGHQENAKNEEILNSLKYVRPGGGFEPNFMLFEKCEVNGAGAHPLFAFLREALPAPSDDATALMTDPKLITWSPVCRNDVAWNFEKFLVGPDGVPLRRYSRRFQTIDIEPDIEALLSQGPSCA
In short: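 10 nM GPX1 + cpd, 30 min RT; start w/ 1 mM GSH, 0.5 mM cumene hydroperoxide, 0.5 mM NADPH, 100 nM GR, 0.01% BSA; buffer 50 mM Tris-HCl pH 7.5, 2 mM EDTA, 150 mM NaCl; Fl 340/450, 0 & 15 min.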

[3] = target: Phospholipid hydroperoxide glutathione peroxidase GPX4 (Homo sapiens) (UniProt P36969); test: Primary qHTS Assay for Inhibitors of Recombinant Selenoprotein Glutathione Peroxidase 4 (GPX4) (AID 1845192); further: nearly all actives have a fitted effect of over 65% in size
Chain of Phospholipid hydroperoxide glutathione peroxidase GPX4 (Homo sapiens) (P36969 whole entry, looked up): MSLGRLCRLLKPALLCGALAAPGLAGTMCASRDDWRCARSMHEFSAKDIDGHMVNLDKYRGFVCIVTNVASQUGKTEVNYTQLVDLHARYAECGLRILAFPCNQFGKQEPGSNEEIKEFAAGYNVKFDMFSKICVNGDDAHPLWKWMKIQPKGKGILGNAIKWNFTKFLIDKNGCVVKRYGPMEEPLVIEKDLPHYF
In short: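 NADPH consumption, followed by fluorescence at 340/450 nm between 0 and 15 min, reports GPX4 activity via coupled glutathione reductase (100 nM). Enzyme 200 nM was pre-exposed to compound 30 min; 0.5 mM cumene hydroperoxide and 1 mM GSH served as substrates.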

[4] = target: Cytochrome P450 3A4 (Homo sapiens) (UniProt P08684); test: qHTS for inhibitors of CYP3A4 against the NCATS DSHEA and TCM libraries (AID 1919971);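 further: inhibition lowers luminescence from luciferin made by CYP3A4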
Chain of Cytochrome P450 3A4 (Homo sapiens) (P08684 whole entry, looked up, canonical isoform): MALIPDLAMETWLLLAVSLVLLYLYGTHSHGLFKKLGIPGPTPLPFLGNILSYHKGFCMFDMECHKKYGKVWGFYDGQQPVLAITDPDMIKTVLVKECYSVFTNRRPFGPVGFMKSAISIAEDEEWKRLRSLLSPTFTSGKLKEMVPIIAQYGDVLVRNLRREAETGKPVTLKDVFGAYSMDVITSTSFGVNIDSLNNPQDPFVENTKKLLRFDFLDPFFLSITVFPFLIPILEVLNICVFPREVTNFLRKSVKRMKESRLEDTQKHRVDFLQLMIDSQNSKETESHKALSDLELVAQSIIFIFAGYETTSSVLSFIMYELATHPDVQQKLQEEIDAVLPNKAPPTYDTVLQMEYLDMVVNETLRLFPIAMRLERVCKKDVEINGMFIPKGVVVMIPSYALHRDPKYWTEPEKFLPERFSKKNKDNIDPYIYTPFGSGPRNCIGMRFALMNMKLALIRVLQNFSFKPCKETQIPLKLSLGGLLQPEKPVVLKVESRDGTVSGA
In short: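 Read-out is luminescence after P450-Glo detection (30 min, RT). Before that: 15 min compound–enzyme preincubation, then 30-45 min reaction with 1x NADPH regeneration solution, substrate concentration isoform-specific.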

[5] = target: Cytochrome P450 2D6 (Homo sapiens) (UniProt P10635); test: qHTS for inhibitors of CYP2D6 against the NCATS DSHEA and TCM libraries (AID 1919972)
Chain of Cytochrome P450 2D6 (Homo sapiens) (P10635 whole entry, looked up): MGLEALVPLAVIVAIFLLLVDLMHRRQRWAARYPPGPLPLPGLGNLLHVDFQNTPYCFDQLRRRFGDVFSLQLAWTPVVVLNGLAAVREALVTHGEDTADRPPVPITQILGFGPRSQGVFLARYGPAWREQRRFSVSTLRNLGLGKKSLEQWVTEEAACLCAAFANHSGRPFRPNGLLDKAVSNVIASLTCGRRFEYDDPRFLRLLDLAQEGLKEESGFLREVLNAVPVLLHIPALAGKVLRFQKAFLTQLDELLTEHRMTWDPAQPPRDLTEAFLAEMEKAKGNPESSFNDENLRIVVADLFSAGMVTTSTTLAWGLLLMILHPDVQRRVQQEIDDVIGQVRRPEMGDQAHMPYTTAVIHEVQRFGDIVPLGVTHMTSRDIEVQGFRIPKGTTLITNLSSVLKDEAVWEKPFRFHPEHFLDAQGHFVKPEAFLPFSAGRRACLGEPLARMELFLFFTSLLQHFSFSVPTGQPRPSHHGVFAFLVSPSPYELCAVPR
In short: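 Luminescent P450-Glo read-out of CYP2D6 turnover of a luciferin substrate after NADPH-driven reaction of 30-45 min at room temperature. Compounds were first preincubated 15 min with enzyme at titrated concentrations; quinidine was the intraplate control.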

[6] = target: Catechol O-methyltransferase (Homo sapiens) (UniProt P21964); test: Confirmatory Screen for Target Class Profiling of Small Molecule Inhibitors of Methyltransferases (AID 1745852; calls by dose curve; further: potency means the concentration at half of the fitted maximal effect); conditions: MTase-Glo luminescence, SAH detection, recombinant enzyme; measured here: COMT max response; stronger effect = lower value
Chain of Catechol O-methyltransferase (Homo sapiens) (P21964 whole entry, looked up): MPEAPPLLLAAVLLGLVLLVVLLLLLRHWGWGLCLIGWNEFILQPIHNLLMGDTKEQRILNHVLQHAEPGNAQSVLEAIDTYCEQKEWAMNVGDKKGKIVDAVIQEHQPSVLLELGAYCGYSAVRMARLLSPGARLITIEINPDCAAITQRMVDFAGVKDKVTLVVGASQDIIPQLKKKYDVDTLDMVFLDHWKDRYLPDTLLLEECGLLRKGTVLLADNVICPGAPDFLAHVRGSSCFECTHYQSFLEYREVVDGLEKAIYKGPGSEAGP

[7] = target: Guanidinoacetate N-methyltransferase (Homo sapiens) (UniProt Q14353); test: as above; conditions: MTase-Glo luminescence, SAH detection, recombinant enzyme; for activity change, negative = inhibition: at 57.3 µM (top of the series)
[8] = target: Nicotinamide N-methyltransferase (Homo sapiens) (UniProt P40261); test: as above; conditions: MTase-Glo luminescence, SAH detection, recombinant enzyme; measured here: NNMT max response; stronger effect = lower value
Chain of Nicotinamide N-methyltransferase (Homo sapiens) (P40261 whole entry, looked up): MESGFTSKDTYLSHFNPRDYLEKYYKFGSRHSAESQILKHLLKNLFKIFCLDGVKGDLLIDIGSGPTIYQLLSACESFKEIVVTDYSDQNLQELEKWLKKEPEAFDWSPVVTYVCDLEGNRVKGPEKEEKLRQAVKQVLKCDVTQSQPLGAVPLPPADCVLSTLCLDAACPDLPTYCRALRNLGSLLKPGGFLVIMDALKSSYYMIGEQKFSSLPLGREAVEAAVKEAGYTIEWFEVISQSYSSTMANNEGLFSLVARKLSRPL

[9] = target: Phenylethanolamine N-methyltransferase (Homo sapiens) (UniProt P11086); test: as above; conditions: MTase-Glo luminescence, SAH detection, recombinant enzyme; measured here: PNMT max response; stronger effect = lower value
Chain of Phenylethanolamine N-methyltransferase (Homo sapiens) (P11086 whole entry, looked up): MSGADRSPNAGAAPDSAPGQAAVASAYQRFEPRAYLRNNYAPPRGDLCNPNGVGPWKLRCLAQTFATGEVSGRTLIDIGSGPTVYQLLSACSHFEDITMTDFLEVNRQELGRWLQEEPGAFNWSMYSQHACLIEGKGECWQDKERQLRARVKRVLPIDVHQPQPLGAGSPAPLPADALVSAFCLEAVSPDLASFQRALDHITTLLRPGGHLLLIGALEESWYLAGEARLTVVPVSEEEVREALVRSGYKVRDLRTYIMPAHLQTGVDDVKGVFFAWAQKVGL

[10] = HepG2 viability counterscreen (readout 1: protease activity) against the NCATS DSHEA and TCM libraries (AID 1794841);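 further: cells exposed to compounds for about 24 h before the protease read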
In short: as §1

[11] = target: Metallo-beta-lactamase type 2 (Klebsiella pneumoniae) (UniProt C7C422); test: qHTS to identify inhibitors of the New Delhi Metallo-beta-lactamase (NDM): assay validation screen against the NCATS LOPAC Collection (AID 1794843);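 further: nitrocefin turnover by NDM-1 measured as 485 nm absorbance at plateau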
Chain of Metallo-beta-lactamase type 2 (Klebsiella pneumoniae) (C7C422 whole entry, looked up): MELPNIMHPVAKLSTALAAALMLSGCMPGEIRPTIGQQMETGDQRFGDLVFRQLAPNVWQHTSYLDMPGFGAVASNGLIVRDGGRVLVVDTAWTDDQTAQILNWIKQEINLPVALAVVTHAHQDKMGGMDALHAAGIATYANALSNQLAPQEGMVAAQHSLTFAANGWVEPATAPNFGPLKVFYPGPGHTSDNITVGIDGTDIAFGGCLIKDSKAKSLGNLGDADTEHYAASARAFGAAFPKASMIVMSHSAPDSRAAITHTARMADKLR
In short: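 NDM-1 at 2 nM final in 50 mM HEPES pH 7.0 with 1 uM ZnSO4 and 0.01% Tween20 was preincubated with library compounds in DMSO. Nitrocefin (50 uM stock) was then added, and absorbance at 485 nm was read at the kinetic plateau.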

[12] = NCATS anti-infectives library activity on HEK293 viability as a counter-qHTS vs the C. elegans viability qHTS (AID 1745854);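 further: HEK293 cells exposed to compounds for 24 hr before the viability read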
In short: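 Compounds were acoustically plated (several concentrations, 1:5, final up to 41.7 uM), then 1500 HEK293 cells added per well and incubated 24 hr at 37C, 5% CO2. CellTiter-Glo was added and luminescence read after 10 min.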

[13] = NCATS anti-infectives library activity on the primary C. elegans qHTS viability assay (AID 1745855; calls by dose curve); conditions: C. elegans worm area imaging, day 7; at 41.8 µM (top of the series)
In short: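 Viability read-out is GFP fluorescence of PE254-GFP-FLuc C. elegans, measured by laser cytometry (488 nm) at day 0, 3 and 7. Ten L1 worms per well were incubated 7 days at 21 °C with compounds and bacterial capsules in S medium.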

[14] = target: Luciferin 4-monooxygenase (Photinus pyralis) (UniProt P08659); test: Primary firefly luciferase (FLuc) qHTS assay for identification of artifact compounds. (AID 1845220); conditions: outcome: dose series up to 54.1 µM unless noted; further: nearly all actives have a fitted effect of over 60% in size
In short: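 FLuc 10 nM; luciferin 10 uM; ATP 10 uM; Tris-acetate pH 7.6, Mg-acetate 10 mM; 15 min RT preincubation; 5 min reaction; luminescence.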

[15] = Primary fluorescence-based thiol-reactive (MSTI) qHTS assay for identification of artifact compounds. (AID 1845221);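 further: thiol-reactive compounds lower the probe fluorescence signal; nearly all actives have a fitted effect of over 65% in size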
In short: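 Probe: MSTI 4 uM, PBS pH 7.4, 2% DMSO. Incubation 1 h, RT, light-protected. Readout fluorescence 525/598 nm.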

[16] = Primary redox qHTS assay for identification of artifact compounds. (AID 1845223)
In short: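 Amplex Red (25 uM) and HRP (250 mU/mL) in HBSS, with compounds for 15 min, then 250 uM DTT for 30 min, room temperature, dark. Fluorescence 525/598 nm read; normalized to DMSO and 10 uM DA3003; Hill fit.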

[17] = system: Nanoluciferase (engineered Oplophorus gracilirostris luciferase); test: Primary Nanoluciferase (NLuc) qHTS assay for identification of artifact compounds. (AID 1845222);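 further: NLuc secreted into diluted conditioned medium of S16 cells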
In short: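 NLuc from S16 cell medium (1:55) plus test compounds, 15 min, room temperature. Luminescence after Nano-Glo (1:100) addition, 5 min.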

## CC12CCC(CC1)C(C)(C)O2
[1]
  outcome: inactive
[2]
  Potency: inactive
[3]
  Potency: inactive
[4]
  outcome: inactive
[5]
  outcome: inactive

## NC(N)=NCCC[C@H](N)C(=O)O
[6]
  activity: 6.47%
[7]
  activity change, negative = inhibition: -1.16%
[8]
  activity: -0.737%
[9]
  activity: 6.66%
[1]
  outcome: inactive
[10]
  outcome: inactive
[2]
  Potency: inactive
[3]
  Potency: inactive
[4]
  outcome: inactive
[5]
  outcome: inactive

## CNCC(O)c1ccc(O)c(O)c1 (stereo unspecified)
[11]
  outcome: inactive
[2]
  Potency: inactive
[3]
  Potency: inactive

## O=C(O)c1ccccn1
[12]
  outcome: inactive
[2]
  Potency: inactive
[3]
  Potency: inactive

## CCOc1nc2cccc(C(=O)O)c2n1Cc1ccc(-c2ccccc2-c2nn[nH]n2)cc1
[12]
  outcome: inactive
[13]
  outcome: inactive
[2]
  Potency: inactive
[3]
  Potency: inactive
[14]
  outcome: inactive
[15]
  Potency: inactive
[16]
  outcome: inactive

## Cc1cc(C(C#N)c2ccc(Cl)cc2)c(Cl)cc1NC(=O)c1cc(I)cc(I)c1O (stereo unspecified)
[6]
  activity: -21.3%
[7]
  Potency: 30.4 µM (active)
[8]
  activity: -81.7%
[9]
  activity: -74.7%
[2]
  Potency: inactive
[3]
  Potency: inactive
[15]
  Potency: inactive
[17]
  outcome: inactive
[16]
  outcome: inactive

## CC(C)(O)c1ccccc1CC[C@@H](SCC1(CC(=O)O)CC1)c1cccc(/C=C/c2ccc3ccc(Cl)cc3n2)c1
[6]
  activity: -3.13%
[7]
  activity change, negative = inhibition: -3.41%
[8]
  activity: -24.6%
[9]
  activity: -2.75%
[2]
  Potency: inactive
[3]
  Potency: inactive
[14]
  outcome: inactive
[15]
  Potency: inactive
[17]
  outcome: inactive
[16]
  outcome: inactive

## Cc1cc(N)c2ccccc2[n+]1CCCCCCCCCC[n+]1c(C)cc(N)c2ccccc21
[6]
  activity: 2.05%
[7]
  activity change, negative = inhibition: -0.381%
[8]
  activity: -23.8%
[9]
  activity: 3.98%
[2]
  Potency: inactive
[3]
  Potency: inactive
[14]
  outcome: inactive
[15]
  Potency: inactive
[17]
  outcome: inactive
[16]
  outcome: inactive

## CCCCCCCCCCCCCCCC(=O)NCCO
[12]
  outcome: inactive

## CC[C@H]1CN2CCc3cc(OC)c(OC)cc3[C@@H]2C[C@@H]1C[C@H]1NCCc2cc(OC)c(OC)cc21
[13]
  outcome: inactive
[2]
  Potency: inactive
[3]
  Potency: inactive
